Key:
HCC1937 = test: relative cell viability, compound alone, vs DMSO (fraction of DMSO control); higher = less growth inhibition; conditions: 72 h
MDA-MB-231 = test: as above; conditions: 72 h
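Further: viability read out with the CCK-8 kit in 96-well plates, screening a set of 303 compounds acting on lipid metabolism targets.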

Row | SMILES | relative cell viability (HCC1937) | relative cell viability (MDA-MB-231)
1 | CCCc1cc(-c2nc(-c3ccc(NS(C)(=O)=O)cc3)cs2)ccn1 | 0.669 | 0.926
2 | CC[C@H](C)C(=O)O[C@H]1C[C@@H](C)C=C2C=C[C@H](C)[C@H](CC[C@@H]3C[C@@H](O)CC(=O)O3)[C@H]21 [Lovastatin] | 1.13 | 0.657
3 | CCOC(=O)C(C)(C)Oc1ccc(Cl)cc1 [Clofibrate] | 1.15 | 0.9
4 | CC(C)(Oc1ccc(C(=O)c2ccc(Cl)cc2)cc1)C(=O)O [Fenofibric acid] | 0.686 | 0.842
5 | CC(C)c1c(C(=O)Nc2ccccc2)c(-c2ccccc2)c(-c2ccc(F)cc2)n1CC[C@@H](O)C[C@@H](O)CC(=O)O [Atorvastatin Calcium] | 0.657 | 0.569
6 | CC(=O)O[C@H](CC=C(C)C)C1=CC(=O)c2c(O)ccc(O)c2C1=O [Acetyl shikonin] | 1.08 | 1.06
7 | C[C@@H](Nc1nc(N[C@H](C)C(F)(F)F)nc(-c2cccc(Cl)n2)n1)C(F)(F)F [Vorasidenib] | 0.708 | 0.914
8 | CCCCCCCCCCOc1ccc(C(=O)Nc2cc(C(=O)NCCCC)ccc2SC)cc1 | 1.02 | 1.06
9 | NC(=O)c1cccc(-c2cccc(OC(=O)NC3CCCCC3)c2)c1 | 0.822 | 1.02
10 | Cc1c2c(=O)n(-c3ccccc3Cl)[nH]c2cc(=O)n1Cc1ccccn1 | 0.973 | 1.07
11 | CCc1ccc(N(CC(C)C)S(=O)(=O)c2ccc(OCC3CCOCC3)c(CO)c2)cc1 | 0.954 | 0.939
12 | Cc1nc2ccc(NCc3cccc(C(F)(F)F)c3)cc2n(CCNC(=O)CO)c1=O | 0.667 | 0.835
13 | CC[C@H](C)C(=O)O[C@H]1CCC=C2C=C[C@H](C)[C@H](CC[C@@H]3C[C@@H](O)CC(=O)O3)[C@H]21 [Mevastatin] | 0.819 | 0.548
14 | COc1cc(N2CCN(C)CC2)ccc1Nc1ncc2c(n1)N(C)c1ccccc1C(=O)N2 | 0.666 | 0.655
15 | O=c1cc(-c2ccc(O)c(-c3c(O)cc(O)c4c(=O)cc(-c5ccc(O)cc5)oc34)c2)oc2cc(O)cc(O)c12 [Amentoflavone] | 0.782 | 0.812
16 | O=C1c2cccc(O)c2C(=O)c2c(O)cccc21 [Antrapurol] | 0.699 | 0.808

Row | SMILES | relative cell viability (HCC1937) | relative cell viability (MDA-MB-231)
17 | C[C@H](CCC(=O)O)[C@H]1CC[C@H]2[C@@H]3CC[C@@H]4C[C@H](O)CC[C@]4(C)[C@H]3CC[C@]12C [Lithocholic acid] | 1.16 | 0.99
18 | NC(N)=N/N=C/c1cccc(Cl)c1Cl [Raphin1 acetate] | 1.01 | 0.822
19 | COc1ccc(CN2CCC(c3ccc4nc(C(=O)N5CCN(Cc6ccc(C(F)(F)F)cc6)CC5)[nH]c4c3)CC2)cn1 | 0.849 | 0.795
20 | O=C(O)CN(CC(=O)O)c1ccccc1OCCOc1ccccc1N(CC(=O)O)CC(=O)O | 0.633 | 0.899
21 | O=C(O)c1cc2c(Cl)c(N3CCN(S(=O)(=O)c4c(Cl)cccc4Cl)CC3)ccc2o1 [Vonafexor] | 1.16 | 1.16
22 | CC[C@H](C)C(=O)O[C@H]1C[C@H](O)C=C2C=C[C@H](C)[C@H](CC[C@@H](O)C[C@@H](O)CC(=O)O)[C@H]21 [Pravastatin sodium] | 0.918 | 0.964
23 | CC(C)(C)N1C(=O)C(Nc2ccc(N3CCCCC3)cc2)=C(c2ccccc2)S1(=O)=O | 1.15 | 0.947
24 | COCCNC(=O)Nc1ccc2nc(-c3cccs3)c(-c3cccs3)nc2c1 [Ac-CoA Synthase Inhibitor1] | 0.959 | 0.91
25 | Nn1nnc2ccccc21 [1-Aminobenzotriazole] | 1.07 | 0.937
26 | COc1ccc2c(=O)c(-c3ccccc3)coc2c1 [7-Methoxyisoflavone] | 0.594 | 0.859
27 | COc1ccc(-c2cc(=O)c3c(O)c(OC)c(O)cc3o2)cc1OC [Eupatilin] | 0.622 | 0.739
28 | CN(C(=O)n1cnc(-c2ccc[n+]([O-])c2)c1)C1CCCCC1 | 0.65 | 0.934
29 | CCOC(=O)N1c2ccc(C(F)(F)F)cc2[C@@H](N(Cc2cc(C(F)(F)F)cc(C(F)(F)F)c2)C(=O)OC)C[C@H]1CC [Torcetrapib] | 0.745 | 0.781
30 | Cc1coc2c1C(=O)C(=O)c1c-2ccc2c(C)cccc12 [Tanshinone I] | 0.287 | 0.51
31 | COc1cccc(-n2c(=O)[nH]c3cc(Cl)n(-c4ccc(-c5cccc(OC)c5O)cc4)c3c2=O)c1 | 0.835 | 0.903

Reference: the supplement of paper PMC9492666
